Data: ChEMBL document CHEMBL1201862, “PubChem BioAssay data set” (2004)
The campaign covered roughly 53,000 sequences. About 5,500 (10%) were called active. Rule as the data show it: active = GI50 up to about 1.1 µM and inactive = higher. Only a selection was taken, and actives are over-represented in it overall. Potency and affinity values are given separately.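 Tested at 5 concentrations; 48 h exposure; 96-well plates; endpoints linearly interpolated, else capped at highest concentration. Here, GI50 denotes the concentration required for 50% inhibition of growth.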

System: HL-60
Experiment: NCI tumour cell line growth inhibition, 48 h

| Substance | GI50 |
| --- | --- |
| ACRIFLAVINE HYDROCHLORIDE, CHEMBL5219995 | 333 nM |
| cis-Bis[[(trimethylsilyl)methyl]amino]tetrachloroplatinum(IV), CHEMBL2146191 | 1760 nM |
| [Bis(aminomethyl)tetramethylenesilane]tetrachloropaltinum(IV), CHEMBL2146189 | 115 nM |
| [Bis(aminomethyl)dimethylsilane]tetrachloroplatinum(IV), CHEMBL2146190 | 248 nM |
| [Bis(aminomethyl)ethylmethylsilane]tetrachloroplatinum(IV), CHEMBL2146192 | 156 nM |
| CISPLATIN, CHEMBL11359 | 542 nM |
| [Bis(aminomethyl)dimethylsilane]dichloroplatinum (II), CHEMBL2146201 | 1300 nM |
| [Bis(aminomethyl)tetramethylenesilane]dichloropaltinum(II), CHEMBL2146205 | 1570 nM |
| [Bis(aminomethyl)diethylsilane]tetrachloroplatinum(IV), CHEMBL2146203 | 91.2 nM |
| [Bis(aminomethyl)pentamethylenesilane]tetrachloropaltinum(IV), CHEMBL2146204 | 56.6 nM |
| mu-(1,7-nanodiamine-N,N')bis-(cis-aminedichloroplatimum (II)), CHEMBL2146215 | 1640 nM |
| [Bis(aminomethyl)pentamethylenesilane]dichloropaltinum(II), CHEMBL2146202 | 51.3 nM |
